Our source for the outcome and AC50 values is PubChem BioAssay (EPA / NIEHS).

Active and inactive are the calls of the source. How the source made its calls: active means hit-call score of the fitted dose curve at least 0.9, where 1 is the maximum; inconclusive means response in the unintended direction; inactive means score below 0.9.

Estrogen receptor (Homo sapiens), sequence (P03372 whole entry, looked up, the tested form may be a part): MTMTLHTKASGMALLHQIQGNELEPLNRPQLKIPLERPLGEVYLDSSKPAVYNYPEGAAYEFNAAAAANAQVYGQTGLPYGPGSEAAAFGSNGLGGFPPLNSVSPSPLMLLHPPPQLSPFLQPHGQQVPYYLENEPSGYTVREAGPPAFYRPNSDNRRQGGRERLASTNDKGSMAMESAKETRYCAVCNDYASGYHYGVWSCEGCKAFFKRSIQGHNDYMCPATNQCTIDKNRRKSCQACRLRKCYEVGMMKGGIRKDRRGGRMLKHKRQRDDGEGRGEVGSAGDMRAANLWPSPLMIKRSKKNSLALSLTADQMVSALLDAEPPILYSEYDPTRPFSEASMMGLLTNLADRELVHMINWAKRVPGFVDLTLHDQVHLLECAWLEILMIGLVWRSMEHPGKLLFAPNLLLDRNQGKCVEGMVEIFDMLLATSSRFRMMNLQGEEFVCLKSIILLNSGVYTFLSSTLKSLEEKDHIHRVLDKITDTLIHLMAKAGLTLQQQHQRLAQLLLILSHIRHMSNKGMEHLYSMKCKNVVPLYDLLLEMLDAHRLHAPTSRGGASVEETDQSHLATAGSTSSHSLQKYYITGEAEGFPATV

The experiment addresses Estrogen receptor (Homo sapiens) (UniProt P03372). Briefly: OT_ER_ERaERa_1440: Odyssey Thera (OT) 24-hour HEK293T Protein-Complementation Assay for Estrogen Receptor-alpha/-alpha Homodimer (AID 2283349).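 Further: hits raise fluorescence above DMSO for agonists and antagonists alike.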 As to the method: OT_ER_ERaERa_1440 is a cell-based assay that uses HEK293T, a human kidney cell line, with measurements taken at 24 hours after chemical dosing in a 384-well plate.OT_ER_ERaERa_1440 is one of one assay component(s) measured or calculated from the OT_ER_ERaERa_1440 assay. It is designed to make measurements of protein fragment complementation, a form of binding reporter, as detected with fluorescence intensity signals by Protein-fragment Complementation technology.Data from the assay component OT_ER_ERaERa_1440 was analyzed into 1 assay endpoint. This assay endpoint, OT_ER_ERaERa_1440, was analyzed in the positive analysis fitting direction relative to DMSO as the negative control and baseline of activity. Using a type of binding reporter, measures of receptor for gain-of-signal activity can be used to understand the binding at the pathway-level as they relate to the gene ESR1. Furthermore, this assay endpoint can be referred to as a primary readout, because the performed assay has only produced 1 assay endpoint. To generalize the intended target to other relatable targets, this assay endpoint is annotated to the nuclear receptor intended target family, where the subfamily is steroidal.
Protein-fragment complementation assay, or PCA, is a method for the identification and quantification of protein-protein interactions. In the PCA, the proteins of interest ("bait" and "prey") are each covalently linked to fragments of a third protein (e.g. DHFR, which acts as a "reporter"). Interaction between the bait and the prey proteins brings the fragments of the reporter protein in close proximity to allow them to form a functional reporter protein whose activity can be measured. The OT ER alpha / ER alpha assay is a homodimer PCA of the ligand binding domain (amino acids 310-547) of human ER alpha stably expressed in HEK293T cells. […] Fluorescent signal in the basal state of the assay is very low and is primarily punctuate and cytoplasmic. Modulation of this assay is quantified as an increase in mean fluorescence intensity in the nucleus (for agonists) or in the nucleus and cytoplasm (antagonists) relative to vehicle controls, and can be quantified on a high content imaging device or a laser scanning cytometer. The latter instrument is favored for this assay because of the rapid mode of data acquisition, the ability to acquire data from the entire cell population in a well (as opposed to a fraction of the well on the high content devices) and the larger dynamic range typically achieved with this instrument. To assess sensitivity of the ER alpha/ER alpha LBD assay to ligand, cells were treated with the ER agonist 17 beta-estradiol (E2) in 10-point concentration- response format for 24 hours and monitored response on a laser scanning plate cytometer (Acumen eX3; TTP Lab Tech).
For `Cc1ccc(C(C)(C)C)cc1`, the call was inactive.

For the compound `CC(C)c1ccc2c(C(C)C)cc(C(C)C)c(S(=O)(=O)O)c2c1`, the compound was called inactive.

As for `CC1=NN(c2cc(S(=O)(=O)O)ccc2Cl)C(=O)C1N=Nc1ccccc1` (stereo not given), the result was inactive.

`CC(=O)[C@H]1[C@H](C#N)C[C@H]2[C@@H]3CC=C4C[C@@H](O)CC[C@]4(C)[C@H]3CC[C@@]21C`: the outcome was inactive.

Consider `CC1=CC[C@H]2C[C@@H]1C2(C)C`, for which the result was inactive.

With `Cc1cc(C)c(C)cc1C`, the compound was called inactive.

As to `CCCCCCCOC(=O)CCC`, the compound was classed as inactive.

Turning to `NC(=O)N=NC(N)=O`, the compound was called inactive.

For the compound `O=C(c1ccccc1)C1CCC1`, the compound was classed as inactive.

In the case of `O=C(O)CCCC[C@@H]1SC[C@@H]2NC(=O)N[C@@H]21`, the result was inactive.

For the compound `OC1CCCC1`, the call was inactive.

For `CC(=O)OC(C)C`, the compound was called inactive.

Take `CCO[Si](C)(OCC)OCC`: the call was inactive.

For the compound `CCCCCCCCCCCCCOP(=O)(O)O`, the compound was classed as inactive.

For the compound `CC(C)C1=CC2=CC[C@@H]3[C@](C)(CCC[C@@]3(C)C(=O)O)[C@H]2CC1`, the AC50 was 12 µM (active).

`c1ccc2c(c1)ccc1cc3c(ccc4ccccc43)cc12`: the result was inactive.

For `CCCCOCCOC(=O)COc1nc(Cl)c(Cl)cc1Cl`, the call was inactive.

On to `C=C1C2CCC(C2)C1(C)C` (stereo not given), for which the compound was called inactive.

For `CCCCCc1ccc(Cl)cc1`, the outcome was inactive.

Consider `OC1CCCCCCCCCCC1`, for which the call was inactive.

For the compound `CCCCC(CC)CCC(CC(C)C)OS(=O)(=O)O` (stereo not given), the compound was called inactive.

For the compound `CCCCCCCC[N+](C)(CCCCCCCC)CCCCCCCC`, the result was inactive.

On to `NC(CO)(CO)CO`, for which the call was inactive.

Regarding `C=C[Si](C)(C)O[Si](C)(C)C=C`, the outcome was inactive.

For the compound `Cn1c([N+](=O)[O-])cnc1COC(N)=O`, the outcome was inactive.

For the compound `CCOC(=O)Cc1cccc2ccccc12`, the compound was classed as inactive.

Consider `C=CC(=O)NC(C)(C)CS(=O)(=O)O`, for which the call was inactive.

On to `Cc1ccc(N/N=c2\c(=O)cc/c(=N/Nc3ccc(S(=O)(=O)O)cc3)c2=O)c(C)c1`, for which the result was inactive.

Regarding `Oc1ccc(Cl)cc1Cc1cc(Cl)ccc1O`, the AC50 was 11.9 µM (active).

Consider `CC/C=C\C/C=C\C/C=C\CCCCCCCC(=O)O`, for which the outcome was inactive.

As for `CN(C)c1ccc(C(=N)c2ccc(N(C)C)cc2)cc1`, the AC50 is 33.4 µM (active).

For the compound `O=C(OCC1CCC2OC2C1)C1CCC2OC2C1` (stereo not given), the compound was classed as inactive.

As to `O=C1CCCC1`, the compound was classed as inactive.

As for `CCCCCCCC/C=C\CCCCCCCC(=O)OCCO`, the call was inactive.

As for `CC(C)(C)c1ccc(N)cc1`, the result was inactive.

With `CC(CC=O)CCCC(C)(C)O` (stereo not given), the result was inactive.

As for `CN(C)c1ccc(N=Nc2ccccc2C(=O)O)cc1`, the compound was called inactive.

`CC(C)=CCC[C@H](C)CCO`: the outcome was inactive.

`NC(=O)c1ccccc1O`: the compound was classed as inactive.

`O=C1C(N(CO)C(=O)NCO)N(CO)C(=O)N1CO` (stereo not given): the compound was called inactive.

What is called AC50 is the concentration giving half of the maximal activity seen.
